A selection: hits, their analogues and other compounds. The true share with any hit is near 21%.
AMA1-RON2 inh – inhibitors of Plasmodium falciparum AMA1-RON2 interaction. 360,000 tested, 0.2% active. Potency, µM (doses to about 58.2 µM), inactives show at the top dose activity change, negative = inhibition, hits mostly inhibitors. AlphaScreen AMA1-biotinylated RON2 peptide binding;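 note: potency is the fitted concentration of half-maximal effect; 0% = vehicle wells and -100% = peptide control; nearly all actives have a fitted effect of over 45% in size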
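AMA1 (3D7) with his tag at 25 nM final met compounds first, then biotinylated RON2 peptide at 25 nM; detection used donor plus acceptor beads, 10 µg/mL apiece, read by AlphaScreen after 30 min at room temperature.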
Pf growth 96h – P. falciparum growth inhibition at 96 hour, primary screen for plastid delayed-death inhibitors; P. falciparum luciferase reporter growth, 96 h; Potency, µM (series often up to 28.7 µM), for the others: at the highest dose activity change, negative = inhibition, actives largely listed as inhibitors; 320,000 tested, 6.9% active; note: potency is the fitted concentration of half-maximal effect; % is set by controls: 0 for no effect and ±100 for the full control effect
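Plates of compound plus infected erythrocytes (2% hematocrit, 0.05% parasitemia final) incubate 96 hours, 37 C, 5% CO2. Detection reagent added; reduced luminescence from the parasites' luciferase reporter flags inhibition.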
Cycloheximide cs – counter-screen for Shiga toxin inhibitors: cycloheximide protein synthesis inhibition; max response, %; 300,000 tested, 12% active; cell reporter, cycloheximide protein synthesis inhibition counterscreen; AID 2314; in the data active = max response mostly above about 13%, no sharp cut-off; inactive = mostly below about 14%; note: read at 38.3 µM for the half of the compounds with a filed dose; 0% is about no effect
Pf growth 48h – P. falciparum growth inhibition at 48 hours (one generation); P. falciparum luciferase growth in erythrocytes, 48 h; Potency, µM (top dose mostly 28.7 µM), for inactives: top-dose activity change, negative = inhibition, hits mostly inhibitors; 310,000 tested, 5.9% active; AID 504832; note: potency is the fitted concentration of half-maximal effect; % is set by controls: 0 for no effect and ±100 for the full control effect
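Cell-based growth assay: transgenic P. falciparum expressing firefly luciferase, cultured in red cells within RPMI 1640 containing 0.5% w/v Albumax, 24 mM bicarbonate and gentamycin. A drop in luciferase activity indicates inhibition.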
Shiga toxin inh – blocks Shiga toxin action in Vero cells; AID 2315; Vero cells, Shiga toxin protein synthesis inhibition reporter; inhibition, % at 38.7 µM; 290,000 tested, 9.2% active; in the data active = inhibition mostly above about 28%, no sharp cut-off; inactive = mostly below about 43%; note: 0% is about no effect
HCV inhibitor – inhibitors of hepatitis C virus infection. Huh7.5.1 HCVcc-Cre infection, luciferase reporter, 44 h. Potency, µM (series often up to 41.8 µM), without a hit: top-dose activity change, negative = inhibition, actives largely listed as inhibitors. 340,000 tested, 3.4% active. AID 651820; note: potency is the fitted concentration of half-maximal effect; % is set by controls: 0 for no effect and ±100 for the full control effect
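Whole-lifecycle infectious HCVcc-Cre system; cells 1,000/well, compound then virus (~0.5 moi) added 4 h after plating, 44 h culture. Luciferase read 15 sec following 15 min substrate incubation, room temp.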
The depositor's hits bear a star; ? = inconclusive; nt = no result given; + = active, no number; [ ] = dose if it differs, or a comment. Unless noted, calls come from the whole dose curve; as a rule, active = well fitted curve in the direction sought with a large enough effect; inconclusive = small, poorly fitted or top-dose-only effect, or another doubt; inactive = no such curve, though single readings can be large; an effect the other way counts as inactive or inconclusive.

SMILES	AMA1-RON2 inh	Pf growth 96h	Cycloheximide cs	Pf growth 48h	Shiga toxin inh	HCV inhibitor
CCc1ccc(C(=O)C(C)OC(=O)c2nn(C)c(=O)c3ccccc23)cc1 (centres undefined)	-2.8%	0.2%	nt	-9.3%	nt	0.4%
C#CCNC(=O)C[C@@H]1C[C@@]2(C(=O)OC)CC(C)(C)CC=C2N(Cc2ccccc2)C1=O	-2.9%	nt	nt	nt	nt	nt
CCOc1ccccc1OCCCOc1ccc(C)cc1Cl	117.4%	-1.2%	23.1*	3.4%	61.5*	?
O=C(NCc1ccc(F)cc1)c1cc(-c2ccco2)on1	7.5%	nt	19.5*	32.1%	43.6	-4.0%
Cc1noc(C)c1C(=O)OCC(=O)NCc1ccccc1	3.2%	89.3%	nt	0.2%	nt	15.3%
COC(=O)[C@]1(Cc2ccccc2)N[C@H](CN(C)C(=O)c2ccc(F)cc2)[C@@H]2C(=O)N(C)C(=O)[C@@H]21	0.0%	nt	nt	nt	nt	?
CCOc1cccc(-c2cc(NCCc3ccccn3)n3nccc3n2)c1	62.4%	nt	nt	nt	nt	nt
COc1ccc(NC(=O)c2cc3c([nH]c4ccccc43)c(C)n2)cc1	126.1%	9.28µM*	-1.0	?	16.2	?
O=C(Cc1cccc(F)c1)N1CCOCC1	3.3%	nt	nt	nt	nt	22.1%
CCn1c(=O)c([N+](=O)[O-])c(N2CCN(Cc3ccc4c(c3)OCO4)CC2)c2ccccc21	?	?	0.6	?	6.1	11.2µM*
COc1cccc2cc(C(N)=O)oc12	0.0%	18.3%[5.75 µM]	12.8	11.6%	-20.0	-2.7%
Cc1c(Cl)cccc1NC(=S)N1CCCCCC1	0.0%	?	0.3	0.0%	-1.7	6.6%
O=C(Nc1ncc2c(n1)-c1ccccc1CC2)c1ccccc1	-12.3%	49.0%	20.0*	31.3%	62.9*	-27.1%
Cc1ccc(NC2=C(NC(=O)c3ccccc3)C(=O)c3ccccc3C2=O)cc1Cl	?	?	1.8	0.294µM*	0.0	?
Cc1ccc(/C=N/NC(=O)c2csc(C)c2)o1	43.9%	?	22.8*	-26.0%	+	5.9%
Cc1cc(C)c2nc(N(CCN(C)C)C(=O)c3ccc(S(=O)(=O)N(C)CC4CCCO4)cc3)sc2c1 (centres undefined)	-16.0%	?	22.4*	-11.1%	57.9	-12.4%
COc1nc(C)ccc1-c1noc(-c2ccccn2)n1	18.6%	-4.0%	56.8*	163.7%	144.3*	5.8%
O=C1COc2ccc(S(=O)(=O)Nc3cccc(Cl)c3)cc2N1	5.8%	-13.1%	-10.4	11.3%	-7.9	11.7%
CCN(C(=O)Cc1c(C(=O)O)n(CC)c2ccccc12)c1cccc(C(F)(F)F)c1	-1.3%	5.3%	-2.6	34.4%	1.3	19.4%
COc1c(N2CCN(C(=S)NC3CC4CCC3C4)C(C)C2)c(F)cc2c(=O)c(C(=O)O)cn(C3CC3)c12 (centres undefined)	1.1%	?	-1.8	?	7.2	?
CC(C)(C)c1ccc(C(=O)Nc2ccc(C(=O)NCc3cccnc3)cc2)cc1	-4.3%	-1.0%	10.5	6.57µM*	20.7	?
Cn1c2ccccc2c2nnc(SCC(=O)NC3CCCC3)nc21	-2.9%	?	-6.9	30.5%	9.6	-0.6%
COC(=O)C1=C(C)Nc2nnnn2C1c1cccs1 (centres undefined)	3.9%	?	-3.4	-8.5%	6.7	-9.8%
Cc1ccc(NC(=O)C2CCCN(C(=O)c3ccc(Cl)cc3)C2)cc1C (centres undefined)	11.4%	68.7%	40.1*	106.3%	72.4*	?
CCC1=C(OC(=O)N(CC)CC)N2C(=O)OC(=NCC3CC3)[C@]2(C)[C@H]2C1=CC[C@H]1C(=O)N(C)C(=O)[C@H]12	-4.1%	10.4µM*	-3.0	8.28µM*	-7.2	-12.4%
SMILES	AMA1-RON2 inh	Pf growth 96h	Cycloheximide cs	Pf growth 48h	Shiga toxin inh	HCV inhibitor
O=C1NCN(c2ccccc2)C12CCN(CC1COc3ccccc3O1)CC2 (centres undefined)	nt	-11.4%	nt	?	nt	nt
Cc1ccc(NC(=O)CCCNC(=O)c2ccc(Cl)cc2)nc1	-7.6%	28.4%	29.3*	29.2%	62.6*	-0.7%
O=C(CC1SC(=NCCc2ccccc2)N(/N=C/c2cccs2)C1=O)Nc1ccc(Cl)cc1 (centres undefined)	36.4%	?	12.9*	?	20.8	3.0%
CCCCC/C=C\C/C=C\C/C=C\C/C=C\CCCC(=O)N(Cc1ccc(O)c(Cl)c1)Cc1ccc(O)c(Cl)c1	nt	nt	39.6	nt	62.8*	nt
c1ccc(-c2nc(NCCCn3ccnc3)c3oc4ccccc4c3n2)cc1	-2.3%	2.33µM*	1.4	3.29µM*	-4.9	?
COc1ccc(C(=O)Nc2ccc3ccccc3n2)cc1OC	3.7%	?	29.2*	74.4%	nt	?
O=C(CCC1CCCC1)Nc1cc(Cl)ccc1N1CCOCC1	13.5%	8.28µM*	nt	?	nt	-6.0%
Cc1cc(Br)c(OCc2ccc(C(=O)N/N=C3\CC4CC=CC34)cc2)c(Br)c1 (centres undefined)	85.1%	?	0.5	10.4µM*	-9.3	?
COc1ccc([N+](=O)[O-])cc1NC(=O)C(C)Sc1nc(-c2ccccc2)cs1 (centres undefined)	-21.5%	?	0.3	?	-7.0	12.6µM*
O=C(CN1CCCC1)Nc1nnc(-c2cccs2)s1	5.5%	-84.1%	27.7*	10.7%	89.0*	0.5%
COc1ccc(/C=N/NC(=O)CNC(=O)c2ccc3c(c2)OCCO3)cc1OC	27.5%	58.8%	-1.3	17.7%	-13.8	5.3%
CCOC(=O)/C=C/c1cc(F)c(S(=O)(=O)N2CCN(S(=O)(=O)c3ccc4c(c3)OCCO4)CC2)cc1F	nt	nt	-3.9	nt	21.2	nt
Cc1cc(=O)n2nc(N3CCCC(C(=O)N4CCOCC4)C3)sc2n1 (centres undefined)	-11.5%	11.7µM*	0.9	1.0%	15.1	12.2%
CCCN1CNc2c(c(=O)[nH]c(=S)n2CCc2ccc(OC)c(OC)c2)C1	10.0%	39.9%	-7.9	-18.0%	-2.2	?
COCCN(C(=O)CSc1nnc(-c2ccc(C)c(C)c2)o1)c1c(N)n(CC(C)C)c(=O)[nH]c1=O	1.3%	?	nt	?	nt	-9.6%
COCC(C)NC(=O)COCc1cc(-c2ccc3c(c2)OCO3)on1 (centres undefined)	-2.8%	0.4%	-2.6	-8.8%	-5.6	3.1%
CN(C(=O)CSc1nc2scc(-c3ccccc3)c2c(=O)[nH]1)c1ccccc1	7.3%	nt	nt	nt	nt	-22.1%
CCOC(=O)NC1(NC(C)C)Oc2ccccc2O1	6.8%	-7.7%	10.1	nt	48.5	-16.2%
CCc1sc(C(=O)Nc2ccc(N3CCOCC3)cc2)cc1C	-24.7%	nt	nt	nt	nt	?
Cc1csc(NC(=O)c2sccc2C)n1	4.7%	423.8%	59.4*	194.5%	90.9*	-0.1%
COc1cc2cc[n+](Cc3ccc([N+](=O)[O-])cc3)cc2cc1OC	1.0%	3.29µM*	-4.6	4.65µM*	3.8	6.5%
CC/C(=C(/c1ccccc1)c1ccc(OCCN(C)C)cc1)c1ccccc1	nt	nt	-7.3	nt	-9.2	nt
COc1ccc(CN2C(=O)c3cccnc3C2=O)cc1S(=O)(=O)N1CCOc2ccc(C)cc21	20.2%	?	11.4	10.0%	-3.6	12.8%
CC(=O)Nc1ccc(C(=O)NCCc2ccccc2)cc1	12.0%	-14.7%	59.6*	77.3%	61.5*	25.6%
